“And” between values parts separate entries of the source, which are not always exact repeats. Equal values may be shown once. Where a structure was tested more than once in an assay, its records may differ in their call. The source made the active and inactive calls. The calls were made as follows: active = hit-call score of the fitted dose curve at least 0.9, where 1 is the maximum; inactive = score below 0.9.
read-out: CD38, CD38 (gene 952); assay: BSK_SAg_CD38: BioMAP Diversity Plus: SAg Assay for CD38 Biomarker Activity (AID 2283087); conditions: primary human HUVEC with PBMC; actives raise or lower the signal
Summary of the method: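 Measures CD38 on a human endothelial/PBMC co-culture driven by SEB and TSST-1, 24 h after compound exposure, using ELISA with fluorescence detection; DMSO defines baseline for bidirectional curve fitting.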

Row | Compound | outcome | AC50
1 | O=C(O)C(F)(F)C(F)(F)C(F)(F)C(F)(F)F | inactive | –
2 | OCC(F)(F)C(F)(F)C(F)(F)C(F)(F)C(F)(F)C(F)(F)F | – | 9.86 µM (active) and 5.95 µM (active)
3 | C=C(C)C(=O)OCCC(F)(F)C(F)(F)C(F)(F)C(F)(F)C(F)(C(F)(F)F)C(F)(F)F | inactive | –
4 | O=P(O)(O)OCCC(F)(F)C(F)(F)C(F)(F)C(F)(F)C(F)(F)C(F)(F)F | inactive | –
5 | O=S(=O)(OCC(F)F)C(F)(F)F | inactive | 220 nM (active)
6 | O=C(CC(=O)C(F)(F)C(F)(F)F)C(F)(F)F | inactive | –
7 | C=CC(=O)OCC(F)(F)C(F)(F)C(F)(F)C(F)(F)COC(=O)C=C | – | 17.6 µM (active) and 20.6 µM (active)
8 | CCCCCCCCC(F)(F)C(F)(F)C(F)(F)C(F)(F)C(F)(F)C(F)(F)F | inactive | –
9 | N=C(N)C(F)(F)C(F)(F)C(F)(F)C(F)(F)C(F)(F)C(F)(F)C(F)(F)F | inactive | 53600 nM (active)
10 | O=C(O)C(F)(F)C(F)(F)F | inactive | –
11 | FC(F)(I)C(F)(F)C(F)(F)C(F)(F)I | inactive | –
12 | FC(F)(F)C(F)(F)C(F)(F)C(F)(F)C(F)(F)C(F)(F)C(F)(F)C(F)(F)F | inactive | –
13 | FC(F)(F)C(F)(F)C(F)(F)N(C(F)(F)C(F)(F)C(F)(F)F)C(F)(F)C(F)(F)C(F)(F)F | inactive | –
14 | FC(F)(F)C(F)(F)CNCC(F)(F)C(F)(F)F | inactive | –
15 | FC(F)(F)C(F)(F)C(F)(F)C(F)(F)C(F)(F)C(F)(F)CCS | inactive | –
16 | O=C(O)C(F)(F)C(F)(F)C(F)(F)F | inactive | –
17 | O=C(O)C(F)(F)C(F)(F)C(F)(F)C(F)(F)C(F)(F)C(F)(F)C(F)(F)C(F)(F)Cl | – | 50.4 µM (active) and 30 µM (active)
18 | O=C(O)C(F)(OC(F)(F)C(F)(OC(F)(F)C(F)(OC(F)(F)C(F)(F)C(F)(F)F)C(F)(F)F)C(F)(F)F)C(F)(F)F (stereo not given) | inactive | –

Row | Compound | outcome | AC50
19 | FC(F)(Br)C(F)(F)C(F)(F)C(F)(F)C(F)(F)C(F)(F)Br | inactive | –
20 | O=C(O)C(F)(F)C(F)(F)C(F)F | inactive | –
21 | O=C(O)C(F)(OC(F)(F)C(F)(OC(F)(F)C(F)(F)C(F)(F)F)C(F)(F)F)C(F)(F)F (stereo not given) | inactive | –
22 | CCCCC(CC)COP(=O)(O)OCC(CC)CCCC (stereo not given) | inactive | –
23 | C=CC(F)(F)C(F)(F)C(F)(F)C(F)(F)C(F)(F)C(F)(F)C(F)(F)C(F)(F)F | inactive | –
24 | COC(=O)CCC(F)(F)C(F)(F)C(F)(F)C(F)(F)F | inactive | –
25 | C=CC(=O)OCC(F)(F)C(F)(F)C(F)(F)C(F)(F)C(F)(F)C(F)(F)C(F)(F)F | inactive | –
26 | FC(F)(F)C(F)(F)C(F)(F)C(F)(F)C(F)(F)C(F)(F)CC1CO1 (stereo not given) | inactive | –
27 | FC(F)(F)C(F)(F)C(F)(F)C(F)(F)C(F)(F)C(F)(F)C(F)(F)C(F)(F)CCS | inactive | –
28 | OCC(F)(F)C(F)(F)C(F)(F)C(F)(F)C(F)(F)C(F)F | inactive | –
29 | FC1CC(F)(F)C(F)(F)C1(F)F (stereo not given) | inactive | –
30 | FC(F)(F)C(F)(F)C(F)(F)CI | inactive | –
31 | NC(=O)C(F)(F)C(F)(F)C(F)(F)C(F)(F)F | inactive | –
32 | C=CC(F)(F)C(F)(F)C(F)(F)C(F)(F)C(F)(F)C(F)(F)C(F)(F)C(F)(F)C=C | inactive | –
33 | OCC(F)(F)C(F)(F)C(F)(F)C(F)F | inactive | –
34 | OCC(F)(F)C(F)(F)C(F)(F)F | inactive | –
35 | OCCCC(F)(F)C(F)(F)C(F)(F)F | inactive | –
36 | O=S(=O)(OCCOC(F)(F)F)C(F)(F)F | inactive | –

read-out: CD40, CD40 (gene 958); assay: BSK_SAg_CD40: BioMAP Diversity Plus: SAg Assay for CD40 Biomarker Activity (AID 2283088); conditions: primary human HUVEC with PBMC; actives raise or lower the signal
Summary of the method: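 Human umbilical vein endothelial cells co-cultured with PBMC; CD40 levels measured by ELISA with fluorescence read-out 24 h after chemical dosing. Gain or loss of signal fitted bidirectionally against DMSO baseline.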

Row | Compound | outcome | AC50
37 | O=C(O)C(F)(F)C(F)(F)C(F)(F)C(F)(F)F | inactive | –
38 | OCC(F)(F)C(F)(F)C(F)(F)C(F)(F)C(F)(F)C(F)(F)F | inactive | –
39 | C=C(C)C(=O)OCCC(F)(F)C(F)(F)C(F)(F)C(F)(F)C(F)(C(F)(F)F)C(F)(F)F | inactive | –
40 | O=P(O)(O)OCCC(F)(F)C(F)(F)C(F)(F)C(F)(F)C(F)(F)C(F)(F)F | inactive | –
41 | O=S(=O)(OCC(F)F)C(F)(F)F | inactive | –
42 | O=C(CC(=O)C(F)(F)C(F)(F)F)C(F)(F)F | inactive | –
43 | C=CC(=O)OCC(F)(F)C(F)(F)C(F)(F)C(F)(F)COC(=O)C=C | – | 13.1 µM (active) and 15.1 µM (active)
44 | CCCCCCCCC(F)(F)C(F)(F)C(F)(F)C(F)(F)C(F)(F)C(F)(F)F | inactive | –
45 | N=C(N)C(F)(F)C(F)(F)C(F)(F)C(F)(F)C(F)(F)C(F)(F)C(F)(F)F | inactive | 54.7 µM (active)
46 | O=C(O)C(F)(F)C(F)(F)F | inactive | –
47 | FC(F)(I)C(F)(F)C(F)(F)C(F)(F)I | inactive | –
48 | FC(F)(F)C(F)(F)C(F)(F)C(F)(F)C(F)(F)C(F)(F)C(F)(F)C(F)(F)F | inactive | –
49 | FC(F)(F)C(F)(F)C(F)(F)N(C(F)(F)C(F)(F)C(F)(F)F)C(F)(F)C(F)(F)C(F)(F)F | inactive | –
50 | FC(F)(F)C(F)(F)CNCC(F)(F)C(F)(F)F | inactive | –
51 | FC(F)(F)C(F)(F)C(F)(F)C(F)(F)C(F)(F)C(F)(F)CCS | inactive | –
52 | O=C(O)C(F)(F)C(F)(F)C(F)(F)F | inactive | –
53 | O=C(O)C(F)(F)C(F)(F)C(F)(F)C(F)(F)C(F)(F)C(F)(F)C(F)(F)C(F)(F)Cl | – | 38.2 µM (active) and 45.9 µM (active)
54 | O=C(O)C(F)(OC(F)(F)C(F)(OC(F)(F)C(F)(OC(F)(F)C(F)(F)C(F)(F)F)C(F)(F)F)C(F)(F)F)C(F)(F)F (stereo not given) | inactive | –

Row | Compound | outcome | AC50
55 | FC(F)(Br)C(F)(F)C(F)(F)C(F)(F)C(F)(F)C(F)(F)Br | inactive | –
56 | O=C(O)C(F)(F)C(F)(F)C(F)F | inactive | –
57 | O=C(O)C(F)(OC(F)(F)C(F)(OC(F)(F)C(F)(F)C(F)(F)F)C(F)(F)F)C(F)(F)F (stereo not given) | inactive | –
58 | CCCCC(CC)COP(=O)(O)OCC(CC)CCCC (stereo not given) | inactive | –
59 | C=CC(F)(F)C(F)(F)C(F)(F)C(F)(F)C(F)(F)C(F)(F)C(F)(F)C(F)(F)F | inactive | –
60 | COC(=O)CCC(F)(F)C(F)(F)C(F)(F)C(F)(F)F | inactive | –
61 | C=CC(=O)OCC(F)(F)C(F)(F)C(F)(F)C(F)(F)C(F)(F)C(F)(F)C(F)(F)F | inactive | –
62 | FC(F)(F)C(F)(F)C(F)(F)C(F)(F)C(F)(F)C(F)(F)CC1CO1 (stereo not given) | inactive | –
63 | FC(F)(F)C(F)(F)C(F)(F)C(F)(F)C(F)(F)C(F)(F)C(F)(F)C(F)(F)CCS | inactive | –
64 | OCC(F)(F)C(F)(F)C(F)(F)C(F)(F)C(F)(F)C(F)F | inactive | –
65 | FC1CC(F)(F)C(F)(F)C1(F)F (stereo not given) | inactive | –
66 | FC(F)(F)C(F)(F)C(F)(F)CI | inactive | –
67 | NC(=O)C(F)(F)C(F)(F)C(F)(F)C(F)(F)F | inactive | –
68 | C=CC(F)(F)C(F)(F)C(F)(F)C(F)(F)C(F)(F)C(F)(F)C(F)(F)C(F)(F)C=C | inactive | –
69 | OCC(F)(F)C(F)(F)C(F)(F)C(F)F | inactive | –
70 | OCC(F)(F)C(F)(F)C(F)(F)F | inactive | –
71 | OCCCC(F)(F)C(F)(F)C(F)(F)F | inactive | –
72 | O=S(=O)(OCCOC(F)(F)F)C(F)(F)F | inactive | –
